Reference: PubChem BioAssay (Tox21)
Results filed as inconclusive are left out. The source made the active and inactive calls. The call rests on the fitted dose curve.

test: qHTS assay to identify small molecule agonists or antagonists of the thyroid stimulating hormone receptor (TSHR) signaling pathway - wild type cell line counter screen (AID 1259384); settings: HEK293 wild type, cAMP HTRF counter-screen; series mostly up to 92.4 µM; cAMP activity change: at the top concentration
Description: U.S. Tox21 Program National Center for Advancing Translational Sciences [NCATS] NIH Chemical Genomics Center [NCGC] U.S. Environmental Protection Agency [EPA] National Institutes of Environmental Health Sciences [NIEHS] National Toxicology Program [NTP] U.S. Food and Drug Administration [FDA] Tox21 Assay Overview: TSHR is the receptor for thyrotropin (thyroid stimulating hormone or TSH), a member of the glycoprotein hormone family. TSH is released by the anterior pituitary gland and is the main regulator of thyroid gland growth and development. Upon binding circulating thyrotropin, a G-protein signal cascade activates adenylyl cyclase and […] cAMP concentration is increased. cAMP is a key second messenger involved extensively in cellular signal transduction pathways associated with the majority of G-protein coupled receptors (GPCRs). The activation of these GPCRs by neurotransmitters, lipids, nucleotides, peptides and hormones results in the activation or the inhibition of plasma membrane-bound adenylate cyclase through heterotrimeric G-proteins. A cell-based TSHR-Hek293 assay can be used to identify TSHR agonists. To eliminate the false positive compounds identified from screening a cell-based TSHR-Hek293 cell line, cAMP assay in a wild type Hek293 cells was used as a counter screening.
Tox21 Assay Protocol Summary: Hek293 cells (wild type) were dispensed at 800 cells/4 uL/well in 1536-well white plates using a Multidrop dispenser. After the assay plates were incubated at a 37 C/5% CO2 incubator for 18 hrs, 23 nL of compounds dissolved in DMSO, positive controls or DMSO only was transferred to the assay plate by a pin tool, followed by 1 ul medium containing Ro20-1724. After 30 min of incubation at room temperature, 2.5 ul/well of cAMP-d2 and 2.5 ul/well of anti-cAMP-cryptate were added respectively into the assay plates using a Flying Reagent Dispenser. The plates were incubated at room temperature for 1 hr. The fluorescence intensity in the plates was measured using an Envision plate reader. Each test compound was measured at 15 concentrations and in triplicates.
On the % scale 0 is the no-effect control and ±100 the full control effect.

Row | SMILES | cAMP activity change
1 | Oc1ccc2c(c1)Cc1ccccc1-2 | 2.71% (inactive)
2 | CCOC(=O)c1c(N)sc2c1CCN(Cc1ccccc1)C2 | 1.34% [at 42.5 µM, active compounds read high] (inactive)
3 | CC[C@@H](CO)NCCN[C@@H](CC)CO | -0.039% [at 42.5 µM, active compounds read high] (inactive)
4 | CCCCCCCC(=O)OCCCCCC | 0.118% (inactive)
5 | CC[C@H]1OC(=O)[C@H](C)[C@@H](O[C@H]2C[C@@](C)(OC)[C@@H](O)[C@H](C)O2)[C@H](C)[C@@H](O[C@@H]2O[C@H](C)C[C@H](N(C)C)[C@H]2O)[C@](C)(O)C[C@@H](C)CN(C)[C@H](C)[C@@H](O)[C@]1(C)O | -8.16% [at 42.5 µM, active compounds read high] (inactive)
6 | CC1CCC(C(C)CS)CC1S (stereo not given) | 7.28% (inactive)
7 | CC(C)(O)c1coc(S(=O)(=O)NC(=O)Nc2c3c(cc4c2CCC4)CCC3)c1 | 4.78% (inactive)
8 | O=[N+]([O-])C1(Br)COCOC1 | 11.9% (inactive)
9 | C=CC(=O)NC(C)C | 5.62% (inactive)
10 | O=C(Nc1ccc(C(=O)O)c(O)c1)c1ccccc1 | 1.8% [at 42.5 µM, active compounds read high] (inactive)
11 | CCC(=O)OCc1ccc(OC)cc1 | 5.47% (inactive)
12 | COc1cc(OC)c2ccc(=O)oc2c1 | 11.1% (inactive)
13 | CCO[Si](C)(CCCOCC1CO1)OCC (stereo not given) | 0.357% (inactive)
14 | CCCCCCCCCCCCCCCC(=O)OCC | -6.77% (inactive)
15 | CC(C)(C)S | 0.0206% (inactive)
16 | COc1ccc(C)cc1 | -0.116% (inactive)
17 | CCN(CC)C(=O)N1CCN(C)CC1 | -5.07% [at 42.5 µM, active compounds read high] (inactive)
18 | O=P(O)(O)Oc1ccccc1 | -0.267% (inactive)
19 | Cc1ccc(Cl)cc1N | -2.36% (inactive)
20 | CN1CCCN(C(c2ccccc2)c2ccc(Cl)cc2)CC1 (stereo not given) | -1.98% [at 42.5 µM, active compounds read high] (inactive)

Row | SMILES | cAMP activity change
21 | FC(F)(F)C(F)(F)C(F)(F)C(F)(F)CCI | 4.14% [at 42.5 µM, active compounds read high] (inactive)
22 | Cc1ccc2c(c1)CCCN2 | -8.33% (inactive)
23 | CC(C)(O)CCc1ccccc1 | -1.5% (inactive)
24 | CCCCCCCC(=O)Oc1c(Br)cc(C#N)cc1Br | -1.44% (inactive)
25 | O=NN(CCCl)C(=O)NCCCl | -5.09% [at 42.5 µM, active compounds read high] (inactive)
26 | Cc1ccc(NC(=O)N(C)C)cc1NC(=O)N(C)C | -0.56% (inactive)
27 | O=C(O)CNC(=O)c1ccccc1I | -0.32% [at 42.5 µM, active compounds read high] (inactive)
28 | COC(=O)c1sccc1S(N)(=O)=O | 0.11% (inactive)
29 | O=S(=O)(O)CO | 2.74% (inactive)
30 | CCN(CC)CCOc1ccccc1C(=O)CCc1ccccc1 | 5.49% [at 42.5 µM, active compounds read high] (inactive)
31 | CSSc1ccoc1C | -0.133% (inactive)
32 | CC(C)CC(O)CC(C)C | 2.34% (inactive)
33 | CCCc1nc2c(C)cc(-c3nc4ccccc4n3C)cc2n1Cc1ccc(-c2ccccc2C(=O)O)cc1 | -0.753% [at 42.5 µM, active compounds read high] (inactive)
34 | O=C1OC[C@H](Cc2cccc(O)c2)[C@H]1Cc1cccc(O)c1 | -0.0314% [at 42.5 µM, active compounds read high] (inactive)
35 | O=C(O)c1cc(Cl)cc(Cl)c1O | -0.369% (inactive)
36 | CS(=O)(=O)c1ccc([C@@H](C[C@H]2CCC(=O)C2)C(=O)Nc2cnccn2)cc1Cl | 20.3% (inactive)
37 | COc1cc(C(C)=O)ccc1OCCCN1CCC(c2noc3cc(F)ccc23)CC1 | -2.59% [at 42.5 µM, active compounds read high] (inactive)
38 | Cc1cn([C@H]2C[C@H](F)[C@@H](CO)O2)c(=O)[nH]c1=O | -6.45% [at 42.5 µM, active compounds read high] (inactive)
39 | CCC(CO)(CO)CO | 2.67% (inactive)
40 | Cc1ccc(S(=O)(=O)NC(=O)NC2CCCCC2)cc1 | 6.5% [at 42.5 µM, active compounds read high] (inactive)
